Results filed as inconclusive are left out. Active and inactive are the calls of the source. The call rests on the fitted dose curve; in most records, active means well fitted cell-killing curve with a large enough effect; inconclusive means small, poorly fitted or top-dose-only effect, or effect the other way; inactive means flat fitted curve, though single readings scatter.
Legend:
Experiment in all cases: Primary qHTS to identify gynecologic anti-cancer compounds using libraries of approved drugs and bioactive compounds (AID 1345084); further: nearly all actives have a fitted effect of over 55% in size
Details in all cases: Gynecologic cancer cell panel viability, ATPlite luminescence, 48 h; series mostly up to 57.5 µM
[1] = test system: OV90
Procedure, shortened: (§1)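 Five-concentration response, 48 h; readout is ATP-driven luciferase luminescence.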

[2] = test system: PA-1
Procedure, shortened: as §1

[3] = test system: SKOV3
Procedure, shortened: as §1

[4] = test system: Tov-21-G
Procedure, shortened: as §1

[5] = test system: Tov112D
Procedure, shortened: as §1
On the % scale 0 is the no-effect control and ±100 the full control effect.

CC(=O)O[C@H]1C[C@@H](O)C(C)(C)C2C[C@@H](OC(C)=O)[C@]3(C)C(CC[C@@]4(C)[C@H](c5ccoc5)OC(=O)[C@H]5O[C@]543)[C@]21C (stereo not given in full)
inactive: Potency [1] | Potency [2] | Potency [3] | Potency [4] | Potency [5]

CC(=O)O[C@@H]1[C@H](OC(C)=O)C[C@@]2(C)C(CC[C@@H](C)[C@]23Cc2c(O)cc4c(c2O3)CN([C@@H](CCC(=O)O)C(=O)O)C4=O)C1(C)C (stereo not given in full)
inactive: Potency [1] | Potency [2] | Potency [3] | Potency [4] | Potency [5]

Cc1cc(OCCN2CCOCC2)nn1-c1ccc2ccccc2c1
inactive: Potency [1] | Potency [2] | Potency [3] | Potency [4] | Potency [5]

C[C@H]1[C@H](C)CC[C@]2(C(=O)OC3OC(CO)C(O)C(O)C3O)CC[C@]3(C(=O)O)C(=CCC4[C@@]5(C)CC[C@H](O[C@@H]6O[C@@H](C)[C@H](OC7OC(CO)C(O)C(O)C7O)[C@@H](O)[C@H]6O)C(C)(C)C5CC[C@]43C)[C@H]12 (stereo not given in full)
inactive: activity change, negative = cytotoxicity [1] 2.97% [at 11.6 µM] | activity change, negative = cytotoxicity [2] -4.62% [at 11.6 µM] | activity change, negative = cytotoxicity [3] 0% [at 11.6 µM] | activity change, negative = cytotoxicity [4] 0.351% [at 11.6 µM] | activity change, negative = cytotoxicity [5] -1.72% [at 11.6 µM]

CC(C)CC(=O)OC[C@@]1(O)C[C@@]23CC[C@H]4[C@@](C)(CCC[C@@]4(C)C(=O)O)[C@@H]2CC[C@@H]1C3
inactive: Potency [1] | Potency [2] | Potency [3] | Potency [4] | Potency [5]

Reference: PubChem BioAssay (NCATS)
